# Only some compounds are listed: those with a hit (about 2.8% of all), similar ones and a draw of the others.
# KDM5B inh = Primary screen for KDM5B Histone Demethylases FDH-coupled qHTS; Lysine-specific demethylase 5B (Homo sapiens), Q9UGL1; KDM5B demethylase, FDH-coupled NADH fluorescence (FDH is formaldehyde dehydrogenase); Potency, µM (top dose mostly 57.7 µM), usual class: inhibitors; hit rate 2.6% among 220,000; AID 1347165, 2019; also: potency is read from the fitted curve at half-maximal effect; 0% is about no effect; nearly all actives have a fitted effect of over 70% in size
# Target sequence (Q9UGL1 whole entry, looked up): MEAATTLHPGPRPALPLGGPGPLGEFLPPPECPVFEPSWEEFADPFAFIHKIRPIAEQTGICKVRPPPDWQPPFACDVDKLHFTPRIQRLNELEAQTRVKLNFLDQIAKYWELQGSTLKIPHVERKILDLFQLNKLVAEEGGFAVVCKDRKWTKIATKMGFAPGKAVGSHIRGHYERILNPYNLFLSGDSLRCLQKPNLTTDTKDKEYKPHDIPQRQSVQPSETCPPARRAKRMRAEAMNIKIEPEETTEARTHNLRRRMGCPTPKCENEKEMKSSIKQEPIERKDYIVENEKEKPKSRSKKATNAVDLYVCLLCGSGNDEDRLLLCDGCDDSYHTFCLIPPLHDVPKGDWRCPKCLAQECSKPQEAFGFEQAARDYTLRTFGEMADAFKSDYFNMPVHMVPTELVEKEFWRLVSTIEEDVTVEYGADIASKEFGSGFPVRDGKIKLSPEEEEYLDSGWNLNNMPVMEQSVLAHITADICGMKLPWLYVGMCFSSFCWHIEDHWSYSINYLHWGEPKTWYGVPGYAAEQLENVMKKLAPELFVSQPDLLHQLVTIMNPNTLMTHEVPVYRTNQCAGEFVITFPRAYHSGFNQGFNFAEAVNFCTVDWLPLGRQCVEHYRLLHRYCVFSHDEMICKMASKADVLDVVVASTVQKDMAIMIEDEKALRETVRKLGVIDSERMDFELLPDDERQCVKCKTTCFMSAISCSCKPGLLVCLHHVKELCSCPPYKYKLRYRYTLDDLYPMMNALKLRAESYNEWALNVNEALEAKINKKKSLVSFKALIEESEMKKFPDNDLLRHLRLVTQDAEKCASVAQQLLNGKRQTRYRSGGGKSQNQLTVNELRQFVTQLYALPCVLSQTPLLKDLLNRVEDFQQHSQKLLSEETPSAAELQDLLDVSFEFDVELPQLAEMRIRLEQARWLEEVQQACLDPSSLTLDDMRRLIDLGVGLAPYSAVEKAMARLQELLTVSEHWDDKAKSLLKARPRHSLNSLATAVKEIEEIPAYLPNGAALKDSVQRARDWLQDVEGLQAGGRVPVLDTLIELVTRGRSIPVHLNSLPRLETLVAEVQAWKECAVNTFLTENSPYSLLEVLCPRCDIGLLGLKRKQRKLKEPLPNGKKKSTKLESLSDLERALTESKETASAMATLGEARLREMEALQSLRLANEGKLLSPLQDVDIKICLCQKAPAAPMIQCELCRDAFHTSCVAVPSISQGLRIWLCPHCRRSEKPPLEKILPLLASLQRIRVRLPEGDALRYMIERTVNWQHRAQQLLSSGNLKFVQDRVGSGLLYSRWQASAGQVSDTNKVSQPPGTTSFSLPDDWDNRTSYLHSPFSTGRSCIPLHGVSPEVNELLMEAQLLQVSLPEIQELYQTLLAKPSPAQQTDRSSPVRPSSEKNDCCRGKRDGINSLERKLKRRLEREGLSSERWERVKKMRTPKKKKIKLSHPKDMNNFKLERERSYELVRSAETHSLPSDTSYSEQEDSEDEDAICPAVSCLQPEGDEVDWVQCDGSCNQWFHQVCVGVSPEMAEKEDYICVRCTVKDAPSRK
#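 Coupled FDH/NAD⁺ fluorescence readout. KDM5BΔAP 200 nM final; compound titration, 10 min RT preincubation; substrate mix 12.5 µM H3K4me3, 25 µM 2-OG, 50 µM Fe(II), 100 µM ascorbate, 0.25 mM NAD⁺, 0.25 U/mL FDH; ΔRFU over 30 min.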
# IP6K1 inh = Primary qHTS assay for small molecule inhibitors of Inositol hexaphosphate kinase 1 (IP6K1); IP6K1 kinase, ADP-Glo luminescence, 2 h; hits give low values; activity change, % (series mostly up to about 58 µM); hit rate 0.81% among 140,000; AID 1645851, 2021; in the data active = activity change below about -25%; also: % is scaled to controls: 0 for no effect and ±100 for the full control effect
#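 ADP-Glo luminescence measures ADP made by human IP6K1 during a 2 h RT reaction with ATP/IP6 (mix at 1.3 mM/130 uM); top library doses 57.5 and 19.1 uM final.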
# SNCA expr inhib = Primary qHTS assay for inhibitors of alpha-synuclein gene (SNCA) expression | HEK-293 SNCA-luciferase knock-in, luminescence, 24 h | Potency, µM (titrated, usually from 57.2 µM), inactives show top-dose activity change, negative = inhibition, hits mostly inhibitors | hit rate 0.17% among 140,000 | AID 1671194, 2021;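 also: potency is read from the fitted curve at half-maximal effect; plate controls were DMSO cells for no effect and cell-free wells for full effect; nearly all actives have a fitted effect of over 45% in size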
# SNCA viab count = GF-AFC viability counterscreen for inhibitors of alpha-synuclein gene (SNCA) expression | HEK-293-SNCA-luc viability, GF-AFC fluorescence, 24 h | Potency, µM (titrated, usually from 57.1 µM), inactives show top-dose activity change, negative = cytotoxicity, hits mostly cytotoxic | hit rate 0.12% among 150,000 | AID 1671193, 2021;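 also: potency is read from the fitted curve at half-maximal effect; 0% = DMSO-treated cells and -100% = medium-only wells without cells; nearly all actives have a fitted effect of over 30% in size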
#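 HEK-293-SNCA-luc cells (1500/well) plated 24 h, then exposed 24 h to a dilution series; GF-AFC added 30 min at 37C, fluorescence 405/540 nm; normalised to medium-only and DMSO wells, Hill fit.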
# Starred values were filed as active, the others as inactive; i = inactive; ? = inconclusive; · = not tested or not shown; [ ] = remark or other dose. Unless noted, calls follow the shape of the dose curve; as a rule, active = well fitted curve in the direction sought with a large enough effect; inconclusive = small, poorly fitted or top-dose-only effect, or another doubt; inactive = no such curve, though single readings can be large; an effect the other way counts as inactive or inconclusive.
SMILES,KDM5B inh,IP6K1 inh,SNCA expr inhib,SNCA viab count
Cc1c(Cl)cccc1S(=O)(=O)N(Cc1cccnc1)C1CC1,i,·,·,·
O=C(Nc1ccccc1)Nc1ccc([C@@H](O)[C@H]2COCC(=O)N2CC2CC2)cc1,i,-3,-6%[87.6 µM],-5%[87.6 µM]
Cc1ccc(CNC(=O)C2(CCO)CCN(c3ncccn3)C2)o1 (configuration not stated),28µM*,0,-22%,-6%
CC(C)COc1cc(=O)n2c(c1C(=O)NCc1ccc(C(F)(F)F)cc1)CCCCC2,i,3,-10%,-6%
Cc1cc(C(=O)N[C@H]2[C@H](O)[C@H](O)C[C@@H]2c2ccc(N3CCOCC3)nc2)nn1C,32µM*,7,37%[87.6 µM],-6%[87.6 µM]
CC(Cn1cncn1)Nc1ccc(-c2nc(Cc3ccc(F)cc3)no2)cn1 (configuration not stated),25µM*,4,48%,5%
O=C(O)CCn1ncc2cc(OC3CCN(C(=O)Oc4ccccc4Cl)CC3)ccc21,i,5,1%,1%
Cc1ccc([S+](=O)([O-])N2CCC3(C2)C(=O)N(CCc2ccccc2)c2ccccc23)cc1 (configuration not stated),i,3,?,?
Cc1cccc(NC(=O)Cn2c(=O)oc3ccccc32)c1C,i,·,·,·
CC(=O)NC1(C)CCN(Cc2ccccc2-c2ccc3c(ccn3C)c2)C1 (configuration not stated),35µM*,-12,9%[87.6 µM],-4%[87.6 µM]
COCCNc1cc(-c2noc([C@@H]3CCCN3C3CCN(C(C)=O)CC3)n2)ccn1,40µM*,2,-3%[87.6 µM],-1%[87.6 µM]
CCOc1ccc(-c2ccnc(-c3ncccn3)n2)cc1C(=O)O,i,0,-6%,?
O=C(CCc1ccccc1)NCc1nnc2c(-c3nc(C4CC4)no3)cccn12,28µM*,4,2%,-3%
Cc1noc([C@@H]2CN(C(=O)c3c[nH]c4ccccc34)C[C@H]2CO)n1,i,-6,20%,-23%
CCn1cc(CN2CCN(C(=O)c3cccs3)CC2)ccc1=O,11µM*,-2,36%,3%
O=C(c1ccc2cc[nH]c2c1)N1C[C@@H](CO)[C@H](c2nc(C3CC3)no2)C1,32µM*,-4,7%,2%
CC(=O)N1CCCC(c2nn(-c3ccc(F)cc3)c(=O)[nH]2)C1 (configuration not stated),i,3,15%[87.6 µM],1%[87.6 µM]
O=C1Nc2ccc(-c3ccc4c(c3)OCO4)cc2C(=O)N2CCN(C(=O)C3CCCC3)C[C@@H]12,22µM*,-19,-13%,-4%
Cc1noc(C)c1-c1cc(-c2cccc3cc[nH]c23)cn2cncc12,?,-15,4%[87.6 µM],?
COc1ccc(NC(=O)c2ccnc(-c3nnc4ccc(Nc5ccccc5)nn34)c2)cn1,32µM*,-11,-17%[87.6 µM],-12%[87.6 µM]
COc1ccc([S+](=O)([O-])c2nnn3c2nc(NCc2ccncc2)c2ccccc23)cc1,?,8,33%,-4%
COc1ccc(CCC(=O)N2CCCC(Cn3c(C)cnc3-c3ccncc3)C2)cc1 (configuration not stated),·,15,17%,2%
N#Cc1cccc(-c2cn3c(n2)N(C(=O)CC2CCCC2)CCC3)c1,20µM*,15,59%,6%
Cc1nc2ncccn2c1C(=O)N[C@H]1CCOC[C@H]1C1CCOCC1,28µM*,7,-6%,5%
O=C(c1ccc(Cl)cc1)N1CC2(CCN(Cc3ccncc3)C2)OCc2ccccc21 (configuration not stated),40µM*,-9,-4%,-9%
SMILES,KDM5B inh,IP6K1 inh,SNCA expr inhib,SNCA viab count
COCCNC(=O)c1cc(-c2ccc(Cl)nc2)nc2c1cnn2C,·,-5,13%[87.6 µM],-15%[87.6 µM]
CCn1ncc(C(=O)N[C@@H]2CN(c3ncccn3)C[C@H]2CN(C)C)c1C,25µM*,12,-9%,-2%
COc1ccc(C2(C(=O)N3CCN(c4ccccn4)CC3)CCOCC2)cc1,79µM*,-6,2%,-2%
Cc1nc(C)n(CCCNc2nccc(-c3ccccn3)n2)n1,22µM*,0,-24%,4%
Cc1cc(C)cc(-c2ccc(C=O)cc2)c1,32µM*,-6,25%[87.6 µM],3%[87.6 µM]
CN(C)c1ccc(C(=O)NNC(=O)c2ccccc2F)cc1,i,·,·,·
CC(=O)Nc1cccc(-c2cc(C(=O)NCc3c(C)cc(C)[nH]c3=O)c3c(c2)N(C(C)C)CCO3)c1,28µM*,-21,-26%,-21%
Cc1cc(N2CCNC(c3ccccc3)C2)n2nc(C)c(C)c2n1 (configuration not stated),i,-14,-5%,?
CNc1ncc(C(=O)N2CCCC(CCc3ccc(F)cc3)C2)cn1 (configuration not stated),20µM*,18,-11%,-1%
CCc1ccc(N2CC(c3noc(-c4cc(OC)c(OC)c(OC)c4)n3)CC2=O)cc1 (configuration not stated),32µM*,-1,?,0%
O=C(Nc1ccc(Cl)cc1Cl)c1cnc2ccccc2n1,i,·,·,·
CCCNC(=O)C(C)(C)Oc1nn(Cc2ccccc2)c2ccc(COC)cc12,32µM*,-8,10%[87.6 µM],-3%[87.6 µM]
CN(C)C[C@@H]1CN(Cc2ccncc2)C[C@H]1N,18µM*,2,-8%,-4%
COc1ccc(NC(=O)c2ccc(Cn3ccn4nc5c(c4c3=O)CCCC5)cc2)cc1,i,24,-24%,-8%
CCN(C)C(=O)C(C)N1CCc2onc(C(c3ccccc3)c3ccccc3)c2C1 (configuration not stated),i,0,-10%,-7%
COc1ccc(Nc2nc(N3CCN(Cc4ccccc4)CC3)nc3nccnc23)cc1,i,·,·,·
Cc1ccc2c(C(=O)NC3CCN(C)CC3)cc(NC(=O)C3CCC3)cc2n1,22µM*,4,-6%,-1%
COCc1ccc2c(c1)c(OC(C)(C)C(=O)NC1CCN(C)CC1)nn2CCC(C)C,35µM*,-8,2%[87.6 µM],-1%[87.6 µM]
O=C(Nc1nc2ccc(F)cc2s1)c1nc(S(=O)(=O)Cc2ccccc2)ncc1Cl,?,-40*,?,32µM*
Cn1c(CNC(=O)c2ccc3nccn3c2)nc2cc(C(F)(F)F)ccc21,20µM*,0,-11%,-5%
COc1cc(OC)cc(C(=O)N[C@@H]2CN(C)C[C@H]2CN(C)C)c1,?,-6,6%,5%
Cc1cc(C)cc(NC(=O)c2ccc(N3C(=O)C4CCCCC4C3=O)cc2)c1 (configuration not stated),i,·,·,·
COc1cccc(-c2ccnc3nc(CCc4ccccc4)nn23)c1,20µM*,6,10%,4%
COc1ccc(NC(=O)c2ccc3c(c2)C2(CCCN(C)C2)CN3Cc2cccnc2)cc1 (configuration not stated),i,6,9%,1%
Cc1ccc2c(C(=O)NCc3cc(F)cc(F)c3)cc(NC(=O)C(C)C)cc2n1,22µM*,18,-6%,2%

# High-throughput results from PubChem.
